Among the data in PubChem BioAssay AID504332 (National Center for Advancing Translational Sciences (NCATS), 2011) are Potency and activity, negative = inhibition values, retold here.

The whole screen tested about 350,000 compounds, of which about 31,000 (8.9%) were called active. Another 15% or so got no clear call; they are omitted. The entries come from a sample that favours actives as a whole. Where a call stands in place of a potency, no number is given. Unmarked numbers belong to inactive results. The call rests on the fitted dose curve; in most records, active means well fitted inhibition curve with a large enough effect; inconclusive means small, poorly fitted or top-dose-only effect; inactive means no such curve, though single readings can be large or run the other way.
Potency means the concentration at half of the fitted maximal effect.

The test deals with Histone-lysine N-methyltransferase EHMT2 (Homo sapiens) (UniProt Q96KQ7). The test can be described thus: qHTS Assay for Inhibitors of Histone Lysine Methyltransferase G9a. Further: nearly all actives have a fitted effect of over 75% in size. Particulars: G9a H3K9 monomethylation, AlphaScreen, 2 h; series mostly up to 59 µM. In outline: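 Chemiluminescent proximity detection of H3K9 monomethylation, read after 10 min bead incubation in the dark. Reaction: 20 nM G9a, 500 nM biotin-H3K9 peptide, 20 uM SAM cofactor, 2 h, room temperature, following 15 min enzyme-compound preincubation.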
Chain of Histone-lysine N-methyltransferase EHMT2 (Homo sapiens) (Q96KQ7 913-1193 limits assumed): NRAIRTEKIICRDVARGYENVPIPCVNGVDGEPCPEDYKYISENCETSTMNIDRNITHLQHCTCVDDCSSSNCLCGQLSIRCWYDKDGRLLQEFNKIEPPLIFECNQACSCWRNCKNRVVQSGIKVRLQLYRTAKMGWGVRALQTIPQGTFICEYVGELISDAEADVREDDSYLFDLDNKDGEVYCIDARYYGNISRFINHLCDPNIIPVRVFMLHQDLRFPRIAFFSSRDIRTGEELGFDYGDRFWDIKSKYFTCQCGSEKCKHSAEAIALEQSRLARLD
As for `O=C(NN=C1CCC(=NNC(=O)c2cccnc2)CC1)c1cccnc1`, the Potency was 17.8 µM (active).
`CCc1ccc2nc3sc(C(=O)Nc4nnc(CC)s4)c(N)c3cc2c1`: the activity, negative = inhibition was -8.03% [at 12.7 µM].
For the molecule `COc1cccc(C(=O)NC(=O)Nc2ccc(-c3cc(C(F)(F)F)nn3-c3ccccc3)cc2)c1`, the Potency result was “inactive”.
On to `O=C(NC1CCCC1)C(c1ccco1)N(C(=O)c1ccco1)c1ccc(F)cc1` (stereo not drawn), for which the activity, negative = inhibition was -10.7% [at 102 µM].
With `Cc1cn(C)c(CC(=O)NCc2ccc(Cl)cc2)c1C(=O)O`, the Potency entry was “inactive”.
On to `CCn1c(=O)cc(SCC(=O)NCc2ccc3c(c2)OCO3)c2ccccc21`, for which the Potency entry was “inactive”.
With `CCC(=O)N1CCc2cc(Br)cc(S(=O)(=O)CCC(=O)NCc3ccccc3OC)c21`, the Potency result is “inactive”.
On to `NC(=O)C1CCN(C(=O)c2ccc(F)c(S(=O)(=O)N3CCOCC3)c2)CC1`, for which the activity, negative = inhibition was 2.82% [at 2.33 µM].
Take `CCC(=O)c1ccc(OCC(=O)OCC(=O)N2CCc3ccccc3C2)cc1`: the activity, negative = inhibition was -11.3% [at 2.33 µM].
For the molecule `CN(C)CCCN(C(=O)c1ccc(S(=O)(=O)N2CCCCCC2)cc1)c1nc2cc3c(cc2s1)OCCO3`, the Potency was 44.7 µM (active).
Same read-out and setting: the result for `O=C(CC1(O)C(=O)N(CN2CCOCC2)c2ccccc21)c1ccccc1` (stereo not drawn) reads “inactive”; that for `CCOc1cc(N2CCOCC2)c(OCC)cc1NC(=O)c1ccc(C)s1`, 44.7 µM (active).
The same measure, in the same setting: the result for `CCc1ccc(C(=O)COC(=O)c2ccco2)cc1` reads “inactive”; that for `Cc1cc(=O)n2[nH]c(-c3cccc(Cl)c3)cc2n1`, “inactive”.
On the same count and under the same terms, the result for `Cc1ccc(C(=O)c2ccc(N3CCN(C)CC3)c([N+](=O)[O-])c2)cc1` reads “inactive”.
For the molecule `CNC(=S)NNC(=O)c1sccc1OCc1ccccc1`, the Potency was 50.1 µM (active).
On the same count and under the same terms, the result for `CCCc1[nH]nc2c1C(c1ccc(OC(=O)c3ccco3)cc1)C(C#N)=C(N)O2` (stereo not drawn) reads “inactive”; that for `NS(=O)(=O)c1ccc(CCNc2nc(C(F)(F)F)nc3ccccc23)cc1`, 70.8 µM (active); that for `Cc1ccc(C2Nc3cccc4cccc(c34)N2)cc1`, 10 µM (active).
On the same count and under the same terms, the result for `CCN(CC)S(=O)(=O)c1cc([N+](=O)[O-])ccc1N=Nc1c(O)n(C)c2ccccc12` reads “inactive”.
Regarding `Cc1nnc(NC(=O)Nc2ccc(Cl)c(Cl)c2)s1`, the Potency entry was “inactive”.
Turning to `CCOC(=O)c1ccccc1CN1C(=O)c2ccccc2S1(=O)=O`, the activity, negative = inhibition was 28.8% [at 102 µM].
For `CC(C(=O)N(C)CC(=O)Nc1ccccc1C(F)(F)F)N1C(=O)c2ccccc2C1=O` (stereo not drawn), the activity, negative = inhibition is 8.77% [at 12.7 µM].
For the molecule `CCC1(C)Cc2c(sc3nc(SC)[nH]c(=O)c23)CO1` (stereo not drawn), the Potency was 44.7 µM (active).
With `O=C(N=C1SC2CS(=O)(=O)CC2N1c1cc(Cl)ccc1Cl)C1CC1` (stereo not drawn), the activity, negative = inhibition was 0.566% [at 102 µM].
On to `COc1ccc(CCNC(=O)Cn2c(=O)n(-c3ccccc3)c(=O)c3c(C)c(C)sc32)cc1OC`, for which the Potency entry is “inactive”.
Regarding `Cc1nn(-c2ccccc2)c2c1C(c1ccc(F)cc1)C(C#N)=C(N)O2` (stereo not drawn), the Potency was 50.1 µM (active).
For `CN(Cc1ccccc1)S(=O)(=O)c1ccc(F)c(C(=O)Nc2cccc(Cl)c2Cl)c1`, the Potency entry is “inactive”.
Regarding `CCC1(C)NC(=O)N(CC(=O)N2CCN(c3cccc(Cl)c3)CC2)C1=O` (stereo not drawn), the activity, negative = inhibition is 17.9% [at 2.33 µM].
`CC(=O)N1CCOc2ccc(S(=O)(=O)N3CCC(C(=O)Nc4ccccc4F)CC3)cc21`: the activity, negative = inhibition is -2.87% [at 102 µM].
Turning to `Cc1nnc(NC(=O)CSc2nc3c([nH]c4ccccc43)c(=O)n2-c2cccc(Cl)c2)s1`, the Potency entry was “inactive”.
`O=c1c(-c2ccccc2Cl)c[nH]n1-c1ccccc1`: the Potency entry was “inactive”.
As to `CCC(=O)Nc1ccc(C)cc1-c1nc2ccccc2n(Cc2ccccc2)c1=O`, the Potency result was “inactive”.
`CCOC(=O)c1oc2c(CN3CCN(CCO)CC3)c(O)c(CC)cc2c(=O)c1-c1nc2ccccc2s1`: the Potency is 17.8 µM (active).
As for `CCN(CC)S(=O)(=O)c1ccc2[nH]c(=O)cc(C(=O)N(C)C3CCS(=O)(=O)C3)c2c1` (stereo not drawn), the Potency result was “inactive”.
Turning to `Cc1ccc(S(=O)(=O)N2CCN(C(=O)c3ccccc3-c3nc4ccccc4s3)CC2)c(C)c1`, the activity, negative = inhibition is -36.1% [at 102 µM].
As for `Cc1cc(S(=O)(=O)NC2CCCC2)ccc1-n1cnnn1`, the Potency result is “inactive”.
The same measure, in the same setting: the result for `O=[N+]([O-])c1ccccc1/C=C/CN1CCC(O)CC1` reads 39.8 µM (active).
In the case of `CCOc1ccc(/C=C/C(=O)N(CC)CC(=O)NCc2cccs2)cc1OC`, the activity, negative = inhibition was 7.69% [at 2.33 µM].
Regarding `N#CC(C(=O)c1ccc(S(=O)(=O)N2CCCCCC2)cc1)c1nc2ccccc2[nH]1` (stereo not drawn), the Potency entry is “inactive”.
With `CC(C)(C)OC(=O)N1CCC(c2c(C(=O)N3CCc4ccccc4C3)cnn2-c2ccc(F)cc2)CC1`, the Potency result is “inactive”.
Take `COc1cccc(-n2cc(C(=O)O)c3ccccc3c2=O)c1`: the activity, negative = inhibition was -46.3% [at 102 µM].
As to `Cc1ccc(OCC(=O)Nc2ccc(OCc3cc(=O)n4c(C)csc4n3)cc2)cc1C`, the Potency result is “inactive”.
For the molecule `Cc1ccc(C)n1-c1nnc(N2CCC(C(=O)NCc3ccccc3Cl)CC2)s1`, the Potency result is “inactive”.
Take `COc1ccc(Nc2ncc(C(=O)Nc3cc(C)ccc3OC)c3ccccc23)cc1`: the Potency entry is “inactive”.
For `CCOC(=O)CCc1c(C)c2ccc(OCc3nn[nH]n3)c(C)c2oc1=O`, the Potency is 50.1 µM (active).
Regarding `CCCc1ccc(OCCNC(=O)c2ccco2)cc1`, the activity, negative = inhibition was 12.8% [at 102 µM].
`O=C(COc1cccc2ccccc12)Nc1cc(S(=O)(=O)N2CCOCC2)ccc1N1CCOCC1`: the Potency entry is “inactive”.
`CC(=O)c1ccc(NC(=O)CSc2nnc(NC(=O)Nc3ccccc3)s2)cc1`: the Potency result is “inactive”.
In the case of `COCCNS(=O)(=O)c1cc(-c2nn3c(C)nnc3c3ccccc23)ccc1C`, the Potency result was “inactive”.
Turning to `Cc1ccc(-c2onc(C)c2C)cc1S(=O)(=O)Nc1ccccn1`, the Potency entry is “inactive”.
Still for that read-out and setting: the result for `Cc1ccc(-n2c(CNc3ccc(F)cc3)nnc2SCC(=O)N2CCOCC2)cc1` reads “inactive”; that for `COc1cccc(C(=O)N(Cc2cccc(Cl)c2)Cc2ccco2)c1`, “inactive”.
In the case of `O=C(O)c1ccc(/C=N/Nc2nc(N3CCCCC3)nc(N3CCCCC3)n2)cc1`, the Potency entry is “inactive”.
On to `COc1ccccc1CN1CCC(CNC(=O)c2cnn(-c3cccc(Cl)c3)c2C2CCN(C(=O)OC(C)(C)C)CC2)CC1`, for which the Potency entry is “inactive”.
For `Cc1ccc(NC(=O)CN(C)C(=O)c2ccc(Br)o2)cc1`, the Potency result was “inactive”.
For the molecule `O=C(CSc1nc2ccccc2nc1Cc1ccccc1)N1CCCCC1`, the Potency entry was “inactive”.
With `CC(C)NC(=O)C1CCC(Cn2c(=O)c3sccc3n(Cc3ccc(F)cc3)c2=O)CC1` (stereo not drawn), the Potency entry is “inactive”.
Consider `Cc1[nH]c2ccccc2c1/C=N\NC(=O)Cn1nnc(-c2ccccc2)n1`, for which the Potency entry is “inactive”.
On to `O=C(c1ccccc1)c1ccc(OCC(O)CN2CCCC2)cc1` (stereo not drawn), for which the Potency entry was “inactive”.
Consider `COc1ccc(CS(=O)/C(Cl)=C(/Cl)C(=O)Nc2ccc(OC)nc2)cc1` (stereo not drawn), for which the Potency is 11.2 µM (active).
The same measure, in the same setting: the result for `CC(=O)c1c(C)n(-c2ccc(C)cc2)c2ccc(O)cc12` reads “inactive”; that for `COc1ccc(NC(=O)CCNS(=O)(=O)c2ccc3c(c2)CCCC(=O)N3)cc1Cl`, “inactive”.
Turning to `O=C(CN1CCN(c2ccc(Cl)cc2)CC1)N1CCCC1`, the Potency entry was “inactive”.
As for `CCOC(=O)c1ccccc1NC(=O)CSc1nc2ccccc2c(=O)[nH]1`, the Potency result was “inactive”.
Take `COc1cc(OC)c(C(=S)N2CCCC2)cc1OC`: the activity, negative = inhibition was 10.9% [at 0.501 µM].
As to `COc1ccc(-c2cn3ccc(C)cc3n2)cc1`, the Potency result is “inactive”.
`CCOC(=O)c1nnn(CC(=O)NC(=O)Nc2ccccc2F)c1C(=O)OCC`: the Potency entry is “inactive”.
Turning to `Cn1c(SCC(=O)N2CCCC2)nnc1-c1ccc2c(c1)OCO2`, the Potency result was “inactive”.
With `COc1ccc(OC)c(-c2csc(-c3c(N)c(C(=O)c4ccccc4)n4ccccc34)n2)c1`, the Potency entry is “inactive”.
On to `CCN(C(=O)CSc1ncn[nH]1)c1cccc2ccccc12`, for which the Potency is 22.4 µM (active).
For the molecule `CC1CCc2[nH]c3ccc(C(=O)N(C)CC(=O)Nc4cccc(F)c4)cc3c2C1` (stereo not drawn), the Potency is 44.7 µM (active).
In the case of `O=C(O)c1ccc(NC(=O)c2ccc(COc3ccc(Cl)cc3)o2)cc1`, the Potency entry was “inactive”.
Take `COc1ccc(S(=O)(=O)Nc2ccc(O)c(Sc3nc4ccccc4s3)c2)cc1`: the Potency was 4.47 µM (active).
Still for that read-out and setting: the result for `O=C(c1cccc([N+](=O)[O-])c1)N1CCN(Cc2ccccc2)CC1` reads “inactive”.
Take `CCOc1ccccc1NC(=O)Cn1ncc2ccc([N+](=O)[O-])cc21`: the Potency result is “inactive”.
For the molecule `Cc1nc(Nc2ccc3c(c2)OCCO3)c2nnn(Cc3ccccc3Cl)c2n1`, the Potency result was “inactive”.
For `CCN1CCN(c2cc(C)c3cc(NC(=O)c4cc(Cl)ccc4OC)ccc3n2)CC1`, the Potency result was “inactive”.
For the molecule `Cc1cc(C)cc(C(=O)NCC(=O)OCC(=O)N2CCCCC2)c1`, the activity, negative = inhibition was 14.1% [at 102 µM].
On to `CCCOc1ccccc1-c1nc(SCCC(=O)O)n[nH]1`, for which the Potency was 11.2 µM (active).
`Cc1cc(Nc2ccc(C(=O)N3CCCCC3)cc2)c2cccc(C)c2n1`: the Potency entry is “inactive”.
Consider `Cc1cc(F)ccc1S(=O)(=O)Nc1ccc(C(=O)N(C)Cc2ccco2)cc1`, for which the activity, negative = inhibition is 23.8% [at 2.33 µM].
As for `CCc1nnc(NC(=O)CCC(=O)N2CCN(c3cc(C)ccc3C)CC2)s1`, the Potency result is “inactive”.
With `O=C(c1cc(-c2ccc(O)cc2)on1)N1CCOCC1`, the Potency result is “inactive”.
With `CCN(CC)C(=O)C(=O)c1cn(CC(=O)NCc2ccc3c(c2)OCO3)c2ccccc12`, the activity, negative = inhibition was 27.8% [at 12.7 µM].
For `Cc1cccc(C)c1N1CCN(S(=O)(=O)N2CCCCC2)CC1`, the Potency entry was “inactive”.
Turning to `O=C(CCNC(=O)c1ccccc1)Nc1nc2ccccc2s1`, the activity, negative = inhibition was -6.33% [at 0.501 µM].
For `Cc1cc(OC(C)C(=O)Nc2sc3c(c2C(N)=O)CCCC3)ccc1Cl` (stereo not drawn), the Potency entry is “inactive”.
`O=C(Oc1ccc(Br)cc1C(=S)N1CCOCC1)c1cccc([N+](=O)[O-])c1`: the Potency is 7.08 µM (active).
Same read-out and setting: the result for `O=C(COC(=O)Cn1cnc2ccccc2c1=O)NCc1ccccc1Cl` reads “inactive”; that for `CSc1nc(=O)c2c(n1C)NC(=O)CC2c1ccccc1OC(C)C` (stereo not drawn), “inactive”.
`COc1ccc(SCc2cc(=O)c3ccc(C)c(C)c3[nH]2)cc1`: the Potency result was “inactive”.
As for `O=C(NC1CCCCC1)C1c2ccccc2C(=O)N1Cc1ccco1` (stereo not drawn), the Potency result was “inactive”.
`O=C(CSc1nnc(-c2cccs2)n1-c1ccccc1)NCc1ccco1`: the activity, negative = inhibition was -5.59% [at 12.7 µM].
On to `Cc1ccc(CNC(=O)C(=O)c2cn(CC(=O)N3CCCC3)c3ccccc23)cc1`, for which the Potency result is “inactive”.
Still for that read-out and setting: the result for `CCCN(CCC)CCNC(=O)c1ccc2c(c1)NC(=O)C(CS(=O)(=O)Cc1cccc(Br)c1)N2` (stereo not drawn) reads 25.1 µM (active); that for `O=C(O)CCCn1c(=O)c2cccn2c2ccc(F)cc21`, “inactive”.
As for `CCCCc1ccc(NC(=S)NCCCN2CCOCC2)cc1`, the activity, negative = inhibition is 31.4% [at 12.7 µM].
